# Key:
# [1] = molecular target: Rho-associated protein kinase 1 (Homo sapiens) (UniProt Q13464); settings: at 1 µM;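 note: reported values are mean percent inhibition of ROCK1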
# [2] = molecular target: Rho-associated protein kinase 2 (Homo sapiens) (UniProt O75116); settings: at 0.1 µM
# [3] = molecular target: Rho-associated protein kinase 2 (Homo sapiens) (UniProt O75116); settings: at 1 µM
# [4] = molecular target: Ribosomal protein S6 kinase alpha-1 (Homo sapiens) (UniProt Q15418); settings: at 0.1 µM
# Chain of Ribosomal protein S6 kinase alpha-1 (Homo sapiens) (Q15418 whole entry): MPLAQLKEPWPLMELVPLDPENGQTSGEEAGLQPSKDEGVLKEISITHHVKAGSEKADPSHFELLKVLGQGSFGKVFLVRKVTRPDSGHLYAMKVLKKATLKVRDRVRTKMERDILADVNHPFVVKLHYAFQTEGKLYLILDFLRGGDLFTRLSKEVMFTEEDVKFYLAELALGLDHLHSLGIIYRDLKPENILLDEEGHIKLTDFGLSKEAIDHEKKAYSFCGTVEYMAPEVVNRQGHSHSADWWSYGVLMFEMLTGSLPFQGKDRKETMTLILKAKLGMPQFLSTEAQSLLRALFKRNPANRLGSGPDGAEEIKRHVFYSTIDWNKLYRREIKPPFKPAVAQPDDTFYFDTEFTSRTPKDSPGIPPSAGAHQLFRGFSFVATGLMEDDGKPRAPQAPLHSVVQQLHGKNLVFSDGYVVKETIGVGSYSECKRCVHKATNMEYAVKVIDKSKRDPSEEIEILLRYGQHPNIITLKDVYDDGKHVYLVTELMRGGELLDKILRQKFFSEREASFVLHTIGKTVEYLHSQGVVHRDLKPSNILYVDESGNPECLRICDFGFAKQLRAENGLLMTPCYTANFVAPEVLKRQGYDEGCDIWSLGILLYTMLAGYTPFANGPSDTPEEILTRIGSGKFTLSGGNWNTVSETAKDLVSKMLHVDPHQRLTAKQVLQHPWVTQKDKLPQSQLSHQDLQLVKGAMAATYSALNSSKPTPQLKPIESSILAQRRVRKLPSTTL
# [5] = molecular target: Ribosomal protein S6 kinase alpha-1 (Homo sapiens) (UniProt Q15418); settings: at 1 µM
# [6] = molecular target: Ribosomal protein S6 kinase alpha-3 (Homo sapiens) (UniProt P51812); settings: at 0.1 µM
# [7] = molecular target: Ribosomal protein S6 kinase alpha-3 (Homo sapiens) (UniProt P51812); settings: at 1 µM
# [8] = molecular target: Ribosomal protein S6 kinase alpha-2 (Homo sapiens) (UniProt Q15349); settings: at 0.1 µM
# Chain of Ribosomal protein S6 kinase alpha-2 (Homo sapiens) (Q15349 whole entry): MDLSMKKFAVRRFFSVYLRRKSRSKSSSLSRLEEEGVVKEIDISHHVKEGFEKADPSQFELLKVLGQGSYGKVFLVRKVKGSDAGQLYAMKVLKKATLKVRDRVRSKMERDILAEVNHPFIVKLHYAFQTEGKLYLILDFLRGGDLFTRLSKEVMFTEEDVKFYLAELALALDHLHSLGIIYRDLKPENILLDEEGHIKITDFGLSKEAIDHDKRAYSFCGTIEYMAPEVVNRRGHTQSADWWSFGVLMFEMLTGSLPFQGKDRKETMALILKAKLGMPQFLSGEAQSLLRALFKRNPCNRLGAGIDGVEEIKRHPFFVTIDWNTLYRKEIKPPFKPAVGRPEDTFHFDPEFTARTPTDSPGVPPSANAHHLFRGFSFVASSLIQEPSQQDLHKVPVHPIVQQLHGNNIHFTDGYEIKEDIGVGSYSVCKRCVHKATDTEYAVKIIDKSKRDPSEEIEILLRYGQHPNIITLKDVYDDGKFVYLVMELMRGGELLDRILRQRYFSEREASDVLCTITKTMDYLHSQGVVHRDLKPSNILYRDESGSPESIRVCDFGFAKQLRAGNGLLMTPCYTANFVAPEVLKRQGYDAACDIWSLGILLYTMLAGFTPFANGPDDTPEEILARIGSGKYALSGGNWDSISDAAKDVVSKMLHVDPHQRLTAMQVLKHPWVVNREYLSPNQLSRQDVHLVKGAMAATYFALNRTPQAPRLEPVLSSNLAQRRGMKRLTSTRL
# [9] = molecular target: Ribosomal protein S6 kinase alpha-2 (Homo sapiens) (UniProt Q15349); settings: at 1 µM
# [10] = molecular target: Ribosomal protein S6 kinase alpha-6 (Homo sapiens) (UniProt Q9UK32); settings: at 0.1 µM
# [11] = molecular target: Ribosomal protein S6 kinase alpha-6 (Homo sapiens) (UniProt Q9UK32); settings: at 1 µM
# [12] = molecular target: T1, Serine/threonine-protein kinase Sgk1 (Homo sapiens) (UniProt O00141); settings: at 0.1 µM
# T1 sequence (whole entry): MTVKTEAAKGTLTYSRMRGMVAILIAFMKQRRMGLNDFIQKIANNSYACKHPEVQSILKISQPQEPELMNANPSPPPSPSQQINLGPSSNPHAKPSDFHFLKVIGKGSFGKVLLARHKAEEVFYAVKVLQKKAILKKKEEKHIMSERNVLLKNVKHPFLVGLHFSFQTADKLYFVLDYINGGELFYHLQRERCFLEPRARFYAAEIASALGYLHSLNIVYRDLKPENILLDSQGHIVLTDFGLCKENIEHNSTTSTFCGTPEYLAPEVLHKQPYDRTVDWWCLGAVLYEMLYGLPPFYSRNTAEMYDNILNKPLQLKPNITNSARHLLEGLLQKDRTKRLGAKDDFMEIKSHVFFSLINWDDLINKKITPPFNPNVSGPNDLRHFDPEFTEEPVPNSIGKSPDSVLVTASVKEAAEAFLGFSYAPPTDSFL
# [13] = molecular target: T1, Serine/threonine-protein kinase Sgk1 (Homo sapiens); settings: at 1 µM
# [14] = molecular target: T2, Serine/threonine-protein kinase Sgk2 (Homo sapiens) (UniProt Q9HBY8); settings: at 0.1 µM
# T2 sequence (whole entry): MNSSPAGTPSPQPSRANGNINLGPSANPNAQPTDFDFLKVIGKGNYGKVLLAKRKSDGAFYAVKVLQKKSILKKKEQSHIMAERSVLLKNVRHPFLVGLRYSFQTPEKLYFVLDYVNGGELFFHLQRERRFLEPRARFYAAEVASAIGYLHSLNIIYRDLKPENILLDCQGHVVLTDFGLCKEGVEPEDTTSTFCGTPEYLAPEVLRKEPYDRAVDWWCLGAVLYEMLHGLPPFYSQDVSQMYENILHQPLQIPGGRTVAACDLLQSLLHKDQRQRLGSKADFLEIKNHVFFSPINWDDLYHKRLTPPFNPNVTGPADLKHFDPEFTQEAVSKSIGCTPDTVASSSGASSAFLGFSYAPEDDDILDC
# [15] = molecular target: T2, Serine/threonine-protein kinase Sgk2 (Homo sapiens); settings: at 1 µM
# [16] = molecular target: T3, Serine/threonine-protein kinase Sgk3 (Homo sapiens) (UniProt Q96BR1); settings: at 0.1 µM
# T3 sequence (whole entry): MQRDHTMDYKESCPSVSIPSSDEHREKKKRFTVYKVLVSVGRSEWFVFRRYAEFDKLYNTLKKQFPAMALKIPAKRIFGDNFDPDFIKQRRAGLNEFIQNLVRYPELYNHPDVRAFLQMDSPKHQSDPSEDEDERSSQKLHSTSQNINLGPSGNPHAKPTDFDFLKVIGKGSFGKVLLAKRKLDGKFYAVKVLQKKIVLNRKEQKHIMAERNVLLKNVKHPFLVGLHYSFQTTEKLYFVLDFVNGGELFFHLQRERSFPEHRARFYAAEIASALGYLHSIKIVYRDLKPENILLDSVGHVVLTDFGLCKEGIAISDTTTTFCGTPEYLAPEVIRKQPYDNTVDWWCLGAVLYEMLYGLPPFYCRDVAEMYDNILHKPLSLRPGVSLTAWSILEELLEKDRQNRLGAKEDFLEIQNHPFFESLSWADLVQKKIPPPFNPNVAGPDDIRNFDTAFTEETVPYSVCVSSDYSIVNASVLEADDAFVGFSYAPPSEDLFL
# [17] = molecular target: T3, Serine/threonine-protein kinase Sgk3 (Homo sapiens); settings: at 1 µM
# [18] = molecular target: 5'-AMP-activated protein kinase catalytic subunit alpha-1 (Homo sapiens) (UniProt Q13131); settings: at 0.1 µM
# [19] = molecular target: 5'-AMP-activated protein kinase catalytic subunit alpha-1 (Homo sapiens) (UniProt Q13131); settings: at 1 µM
# [20] = molecular target: 5'-AMP-activated protein kinase catalytic subunit alpha-2 (Homo sapiens) (UniProt P54646); settings: at 0.1 µM;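 note: mean inhibition measured on the AMPK complex of alpha2, beta1 and gamma1 subunits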
# Chain of 5'-AMP-activated protein kinase catalytic subunit alpha-2 (Homo sapiens) (P54646 whole entry, looked up): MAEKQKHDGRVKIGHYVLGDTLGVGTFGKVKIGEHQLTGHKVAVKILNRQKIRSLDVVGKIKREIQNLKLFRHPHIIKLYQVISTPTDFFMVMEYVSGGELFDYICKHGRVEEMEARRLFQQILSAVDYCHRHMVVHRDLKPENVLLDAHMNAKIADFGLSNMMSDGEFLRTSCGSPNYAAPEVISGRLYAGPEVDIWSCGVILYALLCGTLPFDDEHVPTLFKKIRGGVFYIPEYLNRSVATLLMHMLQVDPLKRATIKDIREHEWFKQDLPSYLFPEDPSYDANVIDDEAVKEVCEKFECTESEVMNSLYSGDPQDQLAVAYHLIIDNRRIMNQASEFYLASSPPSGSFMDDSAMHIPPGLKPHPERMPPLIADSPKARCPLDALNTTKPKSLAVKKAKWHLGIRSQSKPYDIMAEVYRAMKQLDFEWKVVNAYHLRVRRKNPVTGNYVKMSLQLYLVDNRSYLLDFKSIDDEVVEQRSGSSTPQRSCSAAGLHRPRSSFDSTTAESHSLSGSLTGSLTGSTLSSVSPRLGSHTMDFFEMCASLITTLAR
# Chain of Rho-associated protein kinase 2 (Homo sapiens) (O75116 whole entry, looked up): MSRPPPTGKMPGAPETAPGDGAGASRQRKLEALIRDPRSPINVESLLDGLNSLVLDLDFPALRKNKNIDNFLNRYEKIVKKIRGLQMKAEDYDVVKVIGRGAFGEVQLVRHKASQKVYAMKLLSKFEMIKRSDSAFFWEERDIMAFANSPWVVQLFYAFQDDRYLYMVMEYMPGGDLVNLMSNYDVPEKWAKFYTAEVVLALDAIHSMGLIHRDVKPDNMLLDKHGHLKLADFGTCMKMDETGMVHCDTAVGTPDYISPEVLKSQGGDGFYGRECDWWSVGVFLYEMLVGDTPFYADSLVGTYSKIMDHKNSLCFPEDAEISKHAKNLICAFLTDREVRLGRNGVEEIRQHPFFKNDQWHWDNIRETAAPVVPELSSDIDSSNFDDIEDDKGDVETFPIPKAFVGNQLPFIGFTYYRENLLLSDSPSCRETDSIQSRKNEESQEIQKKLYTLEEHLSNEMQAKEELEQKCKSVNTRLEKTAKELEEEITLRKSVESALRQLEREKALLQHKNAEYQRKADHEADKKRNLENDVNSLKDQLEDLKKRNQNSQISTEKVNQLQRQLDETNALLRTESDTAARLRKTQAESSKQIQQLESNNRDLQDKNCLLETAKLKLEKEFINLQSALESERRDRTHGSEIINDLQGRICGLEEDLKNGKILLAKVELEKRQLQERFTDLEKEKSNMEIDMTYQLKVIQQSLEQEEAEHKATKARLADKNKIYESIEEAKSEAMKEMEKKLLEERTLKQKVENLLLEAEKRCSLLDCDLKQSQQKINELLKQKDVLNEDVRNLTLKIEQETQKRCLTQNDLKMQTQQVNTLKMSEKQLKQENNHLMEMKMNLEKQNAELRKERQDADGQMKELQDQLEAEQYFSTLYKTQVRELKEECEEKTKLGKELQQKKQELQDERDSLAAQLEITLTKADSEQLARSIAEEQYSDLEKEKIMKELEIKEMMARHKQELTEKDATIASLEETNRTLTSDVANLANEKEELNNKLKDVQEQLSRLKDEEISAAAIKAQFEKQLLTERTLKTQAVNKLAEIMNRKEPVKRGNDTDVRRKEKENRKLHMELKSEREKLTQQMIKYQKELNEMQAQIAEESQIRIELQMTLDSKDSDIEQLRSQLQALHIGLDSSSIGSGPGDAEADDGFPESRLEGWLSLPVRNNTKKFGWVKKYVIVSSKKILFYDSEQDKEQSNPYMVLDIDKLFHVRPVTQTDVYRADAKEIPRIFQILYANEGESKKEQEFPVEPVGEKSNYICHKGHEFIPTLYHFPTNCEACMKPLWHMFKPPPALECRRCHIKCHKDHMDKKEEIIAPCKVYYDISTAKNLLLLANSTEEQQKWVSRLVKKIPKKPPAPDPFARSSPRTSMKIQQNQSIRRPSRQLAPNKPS
# Chain of Rho-associated protein kinase 1 (Homo sapiens) (Q13464 2-1354 limits assumed): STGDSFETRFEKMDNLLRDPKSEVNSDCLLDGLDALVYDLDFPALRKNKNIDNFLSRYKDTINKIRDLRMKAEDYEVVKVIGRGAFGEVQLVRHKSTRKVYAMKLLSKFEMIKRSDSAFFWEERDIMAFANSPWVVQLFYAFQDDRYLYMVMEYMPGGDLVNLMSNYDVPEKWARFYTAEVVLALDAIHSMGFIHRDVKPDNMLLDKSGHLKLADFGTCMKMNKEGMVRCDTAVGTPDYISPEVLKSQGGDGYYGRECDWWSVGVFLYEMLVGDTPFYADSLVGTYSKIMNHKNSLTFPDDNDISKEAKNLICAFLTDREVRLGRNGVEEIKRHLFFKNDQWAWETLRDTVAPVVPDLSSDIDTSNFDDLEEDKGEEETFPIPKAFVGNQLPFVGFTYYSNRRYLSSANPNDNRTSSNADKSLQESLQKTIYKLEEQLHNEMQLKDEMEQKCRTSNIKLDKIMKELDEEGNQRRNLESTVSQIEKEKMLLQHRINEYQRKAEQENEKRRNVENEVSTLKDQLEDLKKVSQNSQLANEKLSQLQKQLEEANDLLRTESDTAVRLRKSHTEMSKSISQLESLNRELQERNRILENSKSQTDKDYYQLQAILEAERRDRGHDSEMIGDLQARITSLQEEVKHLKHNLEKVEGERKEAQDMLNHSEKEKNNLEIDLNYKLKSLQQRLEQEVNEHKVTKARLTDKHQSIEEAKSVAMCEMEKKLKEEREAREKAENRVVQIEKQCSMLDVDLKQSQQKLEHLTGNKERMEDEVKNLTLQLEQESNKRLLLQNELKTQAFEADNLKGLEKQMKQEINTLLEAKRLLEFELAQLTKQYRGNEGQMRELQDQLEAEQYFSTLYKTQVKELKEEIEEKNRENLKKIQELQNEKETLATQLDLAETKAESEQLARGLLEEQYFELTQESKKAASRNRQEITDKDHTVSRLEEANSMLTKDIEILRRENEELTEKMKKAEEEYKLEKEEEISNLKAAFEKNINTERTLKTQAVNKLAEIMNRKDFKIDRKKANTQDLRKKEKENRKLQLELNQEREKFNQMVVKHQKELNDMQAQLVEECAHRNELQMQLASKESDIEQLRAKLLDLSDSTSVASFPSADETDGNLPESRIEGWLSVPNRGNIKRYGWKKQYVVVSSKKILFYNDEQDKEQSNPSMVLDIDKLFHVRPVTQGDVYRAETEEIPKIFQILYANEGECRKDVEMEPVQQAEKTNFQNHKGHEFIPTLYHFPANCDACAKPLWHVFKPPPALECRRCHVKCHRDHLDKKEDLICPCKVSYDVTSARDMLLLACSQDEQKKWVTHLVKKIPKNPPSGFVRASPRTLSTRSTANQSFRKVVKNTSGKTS
Structure (SMILES),inhibition [1],inhibition [2],inhibition [3],inhibition [4],inhibition [5],inhibition [6],inhibition [7],inhibition [8],inhibition [9],inhibition [10],inhibition [11],inhibition [12],inhibition [13],inhibition [14],inhibition [15],inhibition [16],inhibition [17],inhibition [18],inhibition [19],inhibition [20]
COC(=O)c1cncc(/C=C/c2c(C)cc(O)cc2C)c1,1.27%,3.8%,5.21%,2.26%,4.95%,1.3%,2.62%,2.03%,2.47%,1.66%,6.87%,3.1%,4.65%,3.28%,2.28%,2.89%,4.83%,2.38%,5.18%,0.21%
Nc1nccc(-c2c(-c3ccc(F)cc3)nn3cc(C(F)(F)F)ccc23)n1,-0.27%,-1.57%,0.18%,0.48%,0.53%,-0.83%,-1.02%,0.95%,0.63%,-1.83%,-1.48%,1.36%,0.06%,2.28%,-4.03%,3.01%,-3.28%,-1.23%,-0.36%,0.94%
CN(c1ccc(NC(=O)Nc2ccc(OC(F)(F)F)cc2)cc1)c1ccnc(Nc2cccc(S(N)(=O)=O)c2)n1,1.61%,-0.23%,3.48%,0.06%,0.25%,-0.29%,-0.29%,1.62%,2.2%,-0.26%,-0.89%,2.63%,1.43%,3.27%,4.82%,7.71%,2.44%,0.3%,1.3%,-1.16%
COc1cc2ncn(-c3cc(OCc4ccccc4S(C)(=O)=O)c(C#N)s3)c2cc1OC,6.5%,5.73%,6.61%,5.57%,14%,5.02%,13.7%,3.37%,10.2%,3.14%,16.4%,2.34%,4.47%,2.96%,4.38%,4.43%,4.05%,33.4%,74.6%,5.84%
OCc1ccc(-c2nc(-c3ccccn3)c(-c3ccc4c(c3)OCO4)[nH]2)cc1,2.25%,3.74%,1.44%,1.38%,0.67%,0.79%,0.24%,2.72%,3.66%,1.53%,2.9%,3.65%,0.91%,1.37%,1.29%,3.28%,2.86%,3.68%,2.81%,2.09%
Cc1nc(-c2ccccc2)n2nc(NCCCN3CCOCC3)ncc12,0.26%,2.1%,0.91%,1.44%,5.36%,2.6%,7.74%,3.24%,7.6%,2.39%,12.8%,2.86%,2.79%,2.32%,0.65%,0.22%,1.99%,2.89%,6.04%,3.08%
NC(=O)c1cccc(Nc2nccc(Nc3cccc(F)c3)n2)c1,0.46%,0.51%,1.52%,-1.2%,1.35%,0.35%,1.16%,1.27%,1.94%,1.27%,6.03%,0.89%,-0.08%,3.63%,3.3%,0.73%,-1.45%,-0.48%,3.96%,1.99%
O=C1Nc2ccccc2/C1=C/Nc1ccc2[nH]c(=O)[nH]c2c1,4.42%,3.76%,13.7%,3.61%,20.9%,2.19%,14.7%,4.19%,20.5%,2.19%,16.3%,5.08%,22.7%,1.44%,13.4%,3.83%,9.07%,6.25%,20%,4.32%
N#Cc1cccc(Nc2nccc(-c3cnn4ncccc34)n2)c1,5.33%,3.28%,12.4%,2.54%,7.07%,0.17%,4.03%,2.01%,4.16%,1.51%,8.8%,2.22%,10.4%,4.89%,5.14%,5.14%,7.33%,2.67%,10.4%,2.03%
Cc1ccc(C(=O)NC2CC2)cc1-c1ccc2[nH]ncc2c1,6.16%,0.52%,16.1%,1.16%,1.93%,2.94%,4.97%,-0.94%,0.23%,-0.73%,-0.57%,-2.34%,-1.16%,-5.03%,-0.82%,-5.05%,1.68%,-1.87%,0.2%,0.12%
Cc1cc(-c2ccccn2)cc(C)c1/C=C/c1cncc(-c2nn[nH]n2)c1,2.97%,1.11%,3.33%,-1.27%,1.85%,-0.57%,1.01%,0.4%,1.84%,-1.04%,1.31%,0.67%,1.66%,3.28%,-0.92%,4.48%,2.45%,0.33%,3.53%,6.43%

# Source: ChEMBL document CHEMBL1961873, “Compounds: GSK PKIS; Assays: Nanosyn kinase panel” (2012)
